We go through 20 compounds from PubChem BioAssay (NCI).

Compounds without any hit were thinned out: in the full panel of roughly 79,000, 15% have a hit. Unmarked numbers belong to inactive results. Activity calls are given as the source filed them. Cut-off read from the data, not from the text of the source: active = growth inhibition above about 70%; inactive = the rest.

Assay [1] in a line: NCI Yeast Anticancer Drug Screen. Data for the rad50 strain (AID 155).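 Note: 0% = growth of vehicle-only cultures of the same strain.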 Conditions: S. cerevisiae rad50 strain growth inhibition; at 50.0 µM; active compounds read high. In a few lines: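 Inhibition values express reduced yeast growth in compound-treated cultures relative to vehicle-treated controls.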
A short description of assay [2]: NCI Yeast Anticancer Drug Screen. Data for the mec2-1 strain (AID 157). As to conditions: S. cerevisiae mec2-1 strain, at 50.0 µM, active compounds read high. An outline of the steps:
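Each compound was tested on mec2-1 yeast, a strain altered in DNA damage repair or cell cycle control. Growth inhibition is reported relative to vehicle.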

The nature of assay [3]: NCI Yeast Anticancer Drug Screen. Data for the sgs1 mgt1 strain (AID 161).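 Note: 0% = growth of cultures given vehicle only.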 As to conditions: S. cerevisiae sgs1 mgt1 strain, at 50.0 µM, active compounds read high. An outline of the steps:
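Inhibition of yeast growth, normalised to vehicle-treated controls, is reported for a strain bearing genetic alterations in DNA damage repair.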

The nature of assay [4]: NCI Yeast Anticancer Drug Screen. Data for the cln2 rad14 strain (AID 165).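 Note: 0% = growth equal to vehicle treated cultures.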 Conditions: S. cerevisiae cln2 rad14 strain, at 50.0 µM, active compounds read high. An outline of the steps: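 Test compounds were added to cln2 rad14 yeast cultures; inhibition of growth was then determined by comparison with vehicle treatment.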
Assay [5] can be described thus: NCI Yeast Anticancer Drug Screen. Data for the bub3 strain (AID 167). As to conditions: S. cerevisiae bub3 mutant strain, at 50.0 µM, active compounds read high. An outline of the steps: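 Steps: expose the mutant yeast strain to compound; grow alongside vehicle-treated cultures; measure growth; express inhibition against the vehicle cultures.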
A short description of assay [6]: NCI Yeast Anticancer Drug Screen. Data for the mlh1 rad18 strain (AID 175). Conditions: S. cerevisiae mlh1 rad18 strain growth inhibition; at 50.0 µM; active compounds read high. An outline of the steps:
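Inhibition values reflect reduced growth of mutant yeast versus vehicle-treated controls following compound exposure; the mutations affect DNA damage repair.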

As to `CCCCCCCCN(C)/N=N/c1nc[nH]c1C(N)=O`, the growth inhibition in assay [1] was 20.7%; in assay [2], -4.7%; in assay [3], 15.1%; in assay [4], 17.6%; in assay [5], 17.8%; in assay [6], 24.4%.

For `O=C1OC(=O)C2=C1C1C=CC2CC1`, the growth inhibition in assay [1] is 3.4%; in assay [2] it was -7.05%; in assay [3] it was 3%; in assay [4], 0%; in assay [5], -9.05%; in assay [6], 13.4%.

On to `CCCCCN(CCCCC)CC(O)c1cccc2c1cc(Br)c1ccccc12` (stereo not given), for which the growth inhibition was 30.7% in assay [1]; 1.55% in assay [2]; 8.7% in assay [3]; 8.45% in assay [4]; 0.85% in assay [5]; 14.7% in assay [6].

With `CCSC(COC(C)=O)(SCC)C(OC(C)=O)C(OC(C)=O)C(COC(C)=O)OC(C)=O` (stereo not given), the growth inhibition in assay [1] was 10.9%; in assay [2] it was 6.55%; in assay [3] it was -9%; in assay [4] it was -6.3%; in assay [5], -2.6%; in assay [6], 14.4%.

Regarding `CN(C)CCNc1ccc2nnn3c4ccccc4c(=O)c1c23`, the growth inhibition in assay [1] is 32.5%; in assay [2] it was 7.45%; in assay [3] it was 11.2%; in assay [4] it was 29.7%; in assay [5], 3%; in assay [6] it was 25.5%.

Turning to `Nc1nnnn1NC(=O)NCCCl`, the growth inhibition in assay [1] was -43.7%; in assay [2] it was -38.7%; in assay [3], -35.9%; in assay [4] it was -18.4%; in assay [5] it was -27.4%; in assay [6], -26.5%.

Turning to `CC1=C(C(=O)CC(=O)C(=O)Nc2ccc(C)cc2)Sc2ccccc2N1`, the growth inhibition in assay [1] is -7.35%; in assay [2] it was 21.1%; in assay [3], -16.4%; in assay [4], 21.9%; in assay [5] it was -9.1%; in assay [6] it was -8.25%.

As to `O=C(O)CCSc1nc2ccccc2s1`, the growth inhibition in assay [1] is 1.2%; in assay [2], -9.85%; in assay [3], 2.75%; in assay [4] it was 0.3%; in assay [5], -14.2%; in assay [6] it was 19.1%.

For the compound `CCCCCCCCS(=O)(=O)NC`, the growth inhibition in assay [1] was 0.95%; in assay [2], -9.8%; in assay [3], -8.75%; in assay [4], -10%; in assay [5], 16.4%; in assay [6] it was 5.7%.

As to `COC(=O)C(C(=O)C(=O)NC1=C(Cl)C(=O)c2ccccc2C1=O)c1csc(-n2nc(-c3ccccc3)cc2-c2ccccc2)n1` (stereo not given), the growth inhibition in assay [1] is -0.4%; in assay [2] it was -26.6%; in assay [3], -14.4%; in assay [4] it was 0.85%; in assay [5] it was 26.1%; in assay [6], -5.4%.

For the compound `Cc1cc(C(=O)O)c(C(=O)O)c(=O)[nH]1`, the growth inhibition in assay [1] is 0.6%; in assay [2] it was 5.8%; in assay [3], 0.3%; in assay [4] it was 7.1%; in assay [5], -1.05%; in assay [6] it was -13.9%.

As to `O=C1c2ccccc2C(=O)N1CNc1ccccc1S`, the growth inhibition in assay [1] is 13.2%; in assay [2], 5.1%; in assay [3], 19.6%; in assay [4], 28.4%; in assay [5], 22.1%; in assay [6], -8%.

With `O=c1cc(O)cc(CO)o1`, the growth inhibition in assay [1] was -7.65%; in assay [2] it was 5.7%; in assay [3] it was -9.8%; in assay [4] it was 1.2%; in assay [5], -21.2%; in assay [6], -2.05%.

Take `CC(C)CC(F)(C(N)=O)C(N)=O`: the growth inhibition in assay [1] is -4.6%; in assay [2] it was -4.15%; in assay [3], -3.4%; in assay [4], -3.05%; in assay [5] it was -5.65%; in assay [6], -4.2%.

Turning to `Nc1nc(N)c(N=Nc2ccc(Cl)cc2)c(=O)[nH]1`, the growth inhibition in assay [1] was 19.9%; in assay [2] it was -20.6%; in assay [3] it was -26.1%; in assay [4], 23.1%; in assay [5], 5.35%; in assay [6], 13.7%.

In the case of `O=[N+]([O-])c1cccc(S/N=C/c2c(O)ccc3ccccc23)c1`, the growth inhibition in assay [1] is 98.5% (active); in assay [2], 99.1% (active); in assay [3], 99.2% (active); in assay [4] it was 72.8% (active); in assay [5], 98.5% (active); in assay [6], 97.8% (active).

Consider `CC(=O)OC(C)CCl` (stereo not given), for which the growth inhibition is -27.6% in assay [1]; -48.1% in assay [2]; -34% in assay [3]; 2.6% in assay [4]; -17.7% in assay [5]; -14.2% in assay [6].

On to `C/C=C/c1ccc(OC(C)C(=O)c2ccc3c(c2)OCO3)c(OC)c1` (stereo not given), for which the growth inhibition in assay [1] was -12.4%; in assay [2], -28.9%; in assay [3], 8.8%; in assay [4], -10.5%; in assay [5] it was 6.7%; in assay [6], -7.05%.

For the compound `COc1ccc2c(c1)C1c3ccccc3CCN1CCC2` (stereo not given), the growth inhibition in assay [1] was 20.8%; in assay [2], 20.9%; in assay [3], -23.1%; in assay [4], 24.1%; in assay [5], -8.4%; in assay [6], 6%.

On to `O=c1[nH]c2cc([N+](=O)[O-])ccc2nc1/C=C(\O)c1ccccc1`, for which the growth inhibition is -21.2% in assay [1]; -18.4% in assay [2]; -14.3% in assay [3]; -3.7% in assay [4]; -1.8% in assay [5]; 3.3% in assay [6].
